Test results as given in PubChem BioAssay AID686978 (National Center for Advancing Translational Sciences (NCATS), 2013).
In all, about 420,000 compounds went through this assay and about 64,000 (15%) were called active. Another 27% or so got no clear call; they are omitted. Only a sample is shown. Values without a mark were called inactive. Calls come from the whole dose curve; as a rule, active = well fitted inhibition curve with a large enough effect; inconclusive = small, poorly fitted or top-dose-only effect; inactive = flat fitted curve, though single readings scatter.

test: qHTS for Inhibitors of human tyrosyl-DNA phosphodiesterase 1 (TDP1): qHTS in cells in absence of CPT; settings: DT40 Tdp1-/- hTDP1 cells, no CPT, ATP luminescence, 48 h; activity change, negative = growth inhibition: at 46.2 µM (top of the series); note: nearly all actives have a fitted effect of over 55% in size
Procedure, shortened: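 A cellular qHTS used chicken DT40 cells lacking endogenous Tdp1 but carrying stably transfected human TDP1. Compounds were applied without camptothecin, and cell growth kinetics were judged by ATP-dependent luminescence after ≥48 hr.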
% is set by controls: 0 for no effect and ±100 for the full control effect; potency is the fitted concentration of half-maximal effect.

Row | SMILES | activity change, negative = growth inhibition [%] | Potency
1 | C=CCn1cc(-c2cccc(C(F)(F)F)c2)cc(C#N)c1=O | -9.09 | 
2 | Cc1cc(O)c(Sc2ccccc2)c(=O)o1 | -11.9 | 
3 | CCOC(=O)c1ccc(Nc2cc(C)nc3nc(C)nn23)cc1 | -1.51 | 
4 | Cc1ccc(OCC(=O)Nc2ccc(NC(=O)c3cccs3)cc2)c(C)c1 | -29.3 | 
5 | Cn1cc(/C=C/C(=O)N2CCCC(C(=O)c3ccc(C(F)(F)F)cc3)C2)cn1 (stereo unspecified) | -27.1 | 
6 | CCOC(=O)/C=C/CN(C(=O)OC(C)(C)C)S(=O)(=O)N1CC=CC1 | 1.07 | 
7 | COc1cc(Cl)c(C)cc1NC(=O)COC(=O)c1cc(SC)ccc1Cl | 1.67 | 
8 | OC1CN=C2Sc3ccccc3N2C1 (stereo unspecified) | -19.7 | 
9 | O=C1CCCc2nn(-c3ccccc3)nc21 | -6.94 | 
10 | CS(=O)(=O)c1ccc2nc(NC(=O)CN3CCCCCC3)sc2c1 | -4.58 | 
11 | COc1ccc(CCC(=O)N2CCN(S(=O)(=O)c3ccc(OC)cc3)CC2)cc1 | -32.4 | 
12 | C=CCOc1ccc(C2/C(=C(\O)c3c(C)[nH]c(C(=O)OC)c3C)C(=O)C(=O)N2CCN(C)C)cc1 (stereo unspecified) | 13.3 | 
13 | CCOC(=O)N(Cc1ccccc1)C1CC1 | 3.18 | 
14 | Cc1ccc(C(=O)NC2CC(C)(C)NC(C)(C)C2)c(C)c1 | -20.5 | 
15 | Cc1cccc(OCC(=O)Nc2ccc(C(=O)O)cc2NC(=O)COc2cccc(C)c2)c1 | -3.15 | 
16 | O=C1c2ccccc2C(=O)N1Cc1cc(-c2ccccc2Cl)no1 | -2.31 | 
17 | Cc1cc(NC(=O)CSCC(=O)NC(C)c2ccccc2)no1 (stereo unspecified) | 4.75 | 
18 | Cc1[nH]n(-c2ccc([N+](=O)[O-])cc2)c(=O)c1C=NCCN1CCN(C(=O)c2ccccc2F)CC1 |  | 14.6 µM (active)
19 | COc1ccc(C(CC(=O)Nc2ccc(C)cc2)NC(=O)C(F)(F)F)cc1 (stereo unspecified) | -1.65 | 
20 | COc1ccccc1NS(=O)(=O)N(C)C | -6.71 | 
21 | COc1ccc(C2CC(c3cccs3)=NN2c2ccc(F)cc2)cc1OC (stereo unspecified) | -7.92 | 
22 | CCO[C@H]1OC(C(=O)O)=C[C@@H](C2CCCCC2)[C@@H]1CCCO | 4.26 | 
23 | COc1cc(C(=O)N[C@@H](C)C(=O)NCc2ccco2)cc(OC)c1OC | -2.61 | 
24 | COc1ccccc1NC(=O)C1=C(C)NC(=O)NC1c1ccc(C)s1 (stereo unspecified) | -13.6 | 
25 | C[N+](C)(C)CCCCCNCC12CC3CC(CC(C3)C1)C2 | -2.06 | 
26 | Cn1c(N)c(C(=O)COC(=O)COc2ccc(Cl)cc2)c(=O)n(C)c1=O | -19 | 

Row | SMILES | activity change, negative = growth inhibition [%] | Potency
27 | Cc1ccccc1N1CCN(CCCN2C(=O)C3CCCCN3C2=O)CC1 (stereo unspecified) | -19.9 | 
28 | COCCNC(=S)N1CCN(C)CC1 | 23.5 | 
29 | COc1cc2[nH]c(=S)n(Cc3ccc(F)cc3)c(=O)c2cc1OC | -23.7 | 
30 | COc1ccc(NC(=O)CSc2nnnn2-c2cccc(OC)c2)cc1 | 6.93 | 
31 | COc1cc(/C=N/NC(=O)c2ccc(N3CCCC3=O)cc2)ccc1O |  | 16.4 µM (active)
32 | CC(=O)NC(c1ccccc1)c1nc(-c2ccccc2C)cs1 (stereo unspecified) | -8.95 | 
33 | Cc1ccc(N2NC(=O)/C(=C/C=C/c3ccco3)C2=O)cc1C | -19.4 | 
34 | Cc1c(Cl)cccc1NC(=O)[C@@]1(CC(=O)O)CC(/C=C/c2ccccc2)=NO1 | -3.3 | 
35 | Cc1cc(/C=C2\SC(=Nc3ccc(N4CCOCC4)cc3)N(C)C2=O)c(C)n1-c1cccnc1 |  | inactive
36 | COc1ccc(C(=O)N/N=C(\C)CC(=O)Nc2ccc(Cl)cn2)cc1 | -17.9 | 
37 | COc1ccccc1-n1c(-c2cc(-c3ccco3)[nH]n2)n[nH]c1=S | -5.33 | 
38 | CCOC(=O)N1CCC(NC(=O)c2cnn3ccccc23)CC1 | -5.98 | 
39 | CCOC(=O)c1ccc(N2C(=O)c3n[nH]c(C)c3C2c2ccc(O)c(OC)c2)cc1 (stereo unspecified) |  | 18.4 µM (active)
40 | CC(=O)c1c(C)[nH]c(C(=O)OCC(=O)Nc2c(C)cccc2C)c1C |  | 13 µM (active)
41 | O=[N+]([O-])c1cc(Br)c(O)c(/C=N/Nc2nc3ccccc3s2)c1 |  | 18.4 µM (active)
42 | Oc1cccc(/C=N/Nc2ccc(Cl)nn2)c1O |  | 0.13 µM (active)
43 | O=C(NCc1cccs1)C(=O)NCC1OCCCN1S(=O)(=O)c1ccc(F)cc1 (stereo unspecified) | -6.86 | 
44 | O=C(NCCc1c[nH]c2ccc(Cl)cc12)c1ccc([N+](=O)[O-])cc1 | -7.74 | 
45 | O=c1ccn([C@@H]2O[C@H](CNS(=O)(=O)c3cc4ccccc4s3)[C@@H](O)[C@H]2O)c(=O)[nH]1 | -15.3 | 
46 | CCn1c(Cc2cccs2)nnc1SCC(=O)c1ccc(C)cc1 |  | 14.1 µM (active)
47 | Cc1ccc(NC(=O)Nc2cc(-c3ccccc3)nn2C)cc1Cl |  | 20.6 µM (active)
48 | C=CCn1cnc2scc(-c3ccccc3)c2c1=O | -17.8 | 
49 | Cc1cc(C)nc(NS(=O)(=O)c2ccc(N3C(=O)C4CCCCC4C3=O)cc2)n1 (stereo unspecified) | 16.2 | 
50 | Cc1ccc(C)c(NC(=O)CSc2nc3c(oc4ccccc43)c(=O)n2-c2ccccc2)c1 |  | 10.3 µM (active)
51 | Cc1cc(Cl)ccc1N1C(=O)CC(SCCC(=O)O)C1=O (stereo unspecified) | -7.11 | 
